# In PubChem BioAssay (NCATS):
# Records with an inconclusive call do not appear. A call without a number means that no potency is given here. For some of these results: Results with a measured potency or affinity are listed apart. Activity calls are given as the source filed them.
# What was measured:
# [1] = Ebola virus entry reporter assay, green channel fluorescence
# [2] = Ebola virus entry cell assay, ratio channel
# [3] = Immunotoxin (HA22) sensitization/mitigation study. Vehicle arm (PBS) (AID 1159510); conditions: cancer cells viability with PBS vehicle (HA22 study); series mostly up to 46.1 µM; note: potency is the fitted concentration of half-maximal effect
# [4] = Immunotoxin (SS1P) sensitization/mitigation study. Vehicle arm (DMEM) (AID 1159513); conditions: cell viability with vehicle (DMEM); series mostly up to 46.1 µM; note: potency is the fitted concentration of half-maximal effect
# [5] = High-throughput drug toxicity screening in the BPDCN cell line Gen2.2 (AID 1224824); conditions: Gen2.2 BPDCN cells; at 45.8 µM (top of the series) unless noted;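 note: cells exposed to compounds for 48 h before reading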
# In short: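 Readout is ATP luminescence from Gen2.2 cells after two days of drug exposure in serum-containing medium at 37 °C. Values express percent activity, with vehicle defining full signal and 9.2 uM bortezomib defining zero.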
# [6] = High-throughput drug toxicity screening in the BPDCN cell line Cal-1 (AID 1224825); conditions: Cal-1 BPDCN cell viability, qHTS; at 45.8 µM (top of the series) unless noted
# In short: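 CellTiter-Glo luminescence after 48 h compound exposure; percent activity scaled with DMSO as 100% and bortezomib (9.2 uM final) as 0%. Cal-1 cells seeded at 500/well in RPMI, 10% FBS, no phenol red.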
# [7] = qHTS assay for measurement of the activity of small molecule inhibitors on Zika virus induced Caspase-3 activity in human iPSC derived neural progenitor cells (hNPCs) (AID 1224857; active = well fitted inhibition curve with a large enough effect; note: nearly all actives have a fitted effect of over 65% in size); conditions: hNPCs ZIKV-induced caspase-3/7, Caspase-Glo luminescence, 6 h; series mostly up to 45.7 µM
# In short: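 After overnight (16–20 h) culture at 350 cells/well, hNPCs get compound, then ZIKV 2 FFU/cell one hour later. Six hours on, Caspase-Glo 3/7 is added and luminescence measured.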
# [8] = qHTS assay for measurement of the activity of small molecule inhibitors on Zika virus induced Caspase-3 activity in human astrocytoma cells (AID 1224859; active = well fitted inhibition curve with a large enough effect); conditions: SNB-19 ZIKV-induced caspase-3/7, luminescence, 6 h; series mostly up to 45.7 µM
# In short: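 Inhibition of Zika-induced caspase-3/7 activity: SNB-19 cells, 1 h compound pretreatment, ZIKV 2 FFU/cell for 6 h at 37 C, Caspase-Glo luminescence read-out.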
# [9] = qHTS Screen of the MIPE 4.0 Collection Against Ewings Sarcoma (RDES) (AID 1259252; active = well fitted inhibition curve with a large enough effect; note: nearly all actives have a fitted effect of over 35% in size; note: potency is the fitted concentration of half-maximal effect); conditions: RD-ES Ewing sarcoma viability, CellTiter-Glo, 48 h; series mostly up to 45.8 µM
# In short: (§1)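 Dose series incubated 48 h with cells in RPMI plus 5% FBS, glutamine and penicillin/streptomycin; cell viability then quantified via CellTiter-Glo.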
# [10] = qHTS Screen of the MIPE 4.0 Collection Against Ewings Sarcoma (EW8) (AID 1259255; active = well fitted inhibition curve with a large enough effect; note: nearly all actives have a fitted effect of over 35% in size); conditions: EW8 Ewing sarcoma viability, CellTiter-Glo, 48 h; series mostly up to 45.8 µM
# In short: as §1
# [11] = P-glycoprotein substrates identified in KB-3-1 adenocarcinoma cell line, qHTS therapeutic library screen (AID 1346986; active = well fitted inhibition curve with a large enough effect; note: nearly all actives have a fitted effect of over 60% in size); conditions: KB-3-1 parental cells viability, CellTiter-Glo, 72 h; at 44.5 µM (top of the series) unless noted
# In short: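 Viability by CellTiter-Glo after 72 h compound exposure at 37 degree C, 5% CO2. Cytotoxic call: curve class -1.1 to -2.4, maximum response >50%, AC50 < 10 uM, compared across KB-3-1 and P-gp-overexpressing KB-8-5-11.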
# [12] = qHTS Screen of the MIPE 4.0 Collection Against Ewings Sarcoma (TC71) (AID 1259253; active = well fitted inhibition curve with a large enough effect; note: nearly all actives have a fitted effect of over 40% in size; note: potency is the fitted concentration of half-maximal effect); conditions: TC71 Ewing sarcoma viability, CellTiter-Glo, 48 h; series mostly up to 45.8 µM
# In short: as §1
# [13] = qHTS Screen of the MIPE 4.0 Collection Against Ewings Sarcoma (TC32) (AID 1259256; active = well fitted inhibition curve with a large enough effect; note: nearly all actives have a fitted effect of over 45% in size; note: potency is the fitted concentration of half-maximal effect); conditions: TC32 Ewing sarcoma viability, CellTiter-Glo, 48 h; series mostly up to 45.8 µM
# In short: as §1
compound,measurement,setting,value
CCOC(=O)[C@H](CCc1ccccc1)N[C@@H](C)C(=O)N1[C@H](C(=O)O)C[C@H]2CCCC[C@@H]21,outcome,[1],inactive
same,outcome,[2],inactive
N[C@@H](Cc1cc(I)c(Oc2ccc(O)c(I)c2)c(I)c1)C(=O)O,outcome,[1],inactive
same,outcome,[2],inactive
Nc1nc(/C(=C/CC(=O)O)C(=O)N[C@@H]2C(=O)N3C(C(=O)O)=CCS[C@H]23)cs1,outcome,[1],inactive
same,outcome,[2],inactive
CC(=O)NCCCS(=O)(=O)O,outcome,[1],inactive
same,outcome,[2],inactive
CCC(=O)OC(OP(=O)(CCCCc1ccccc1)CC(=O)N1C[C@H](C2CCCCC2)C[C@H]1C(=O)O)C(C)C (some centres undefined),outcome,[1],inactive
same,outcome,[2],inactive
C[C@@H]1O[C@@H]1P(=O)(O)O,outcome,[1],inactive
same,outcome,[2],inactive
CN1[C@@H]2CCC[C@@H]1CC(NC(=O)c1nn(C)c3ccccc13)C2 (some centres undefined),outcome,[1],inactive
same,outcome,[2],inactive
CC(C)(S)[C@@H](N)C(=O)O,outcome,[1],inactive
same,outcome,[2],inactive
COc1cc([C@@H]2c3cc4c(cc3[C@@H](O[C@@H]3O[C@@H]5CO[C@@H](C)O[C@H]5[C@H](O)[C@H]3O)[C@H]3COC(=O)[C@H]23)OCO4)cc(OC)c1O,outcome,[1],inactive
same,outcome,[2],inactive
CCCCC(=O)N(Cc1ccc(-c2ccccc2-c2nn[nH]n2)cc1)[C@@H](C(=O)O)C(C)C,outcome,[1],inactive
same,outcome,[2],inactive
CC1(C)S[C@@H]2[C@H](NC(=O)[C@H](N)c3ccc(O)cc3)C(=O)N2[C@H]1C(=O)O,outcome,[1],inactive
same,outcome,[2],inactive
CCCCC(C)(O)C/C=C/[C@H]1[C@H](O)CC(=O)[C@@H]1CCCCCCC(=O)OC (some centres undefined),outcome,[1],inactive
same,outcome,[2],inactive
CO[C@H]1C=CO[C@@]2(C)Oc3c(C)c(O)c4c(O)c(c(/C=N/N5CCN(C6CCCC6)CC5)c(O)c4c3C2=O)NC(=O)/C(C)=C\C=C[C@H](C)[C@H](O)[C@@H](C)[C@@H](O)[C@@H](C)[C@H](OC(C)=O)[C@@H]1C,outcome,[1],inactive
same,outcome,[2],inactive
CN[C@@H]1[C@H](O[C@H]2[C@H](O[C@H]3[C@H](O)[C@@H](O)[C@H](N=C(N)N)[C@@H](O)[C@@H]3N=C(N)N)O[C@@H](C)[C@]2(O)C=O)O[C@@H](CO)[C@H](O)[C@H]1O,outcome,[1],inactive
same,outcome,[2],inactive
CCOC(=O)[C@H](CCc1ccccc1)N[C@H]1CCCN2CCC[C@@H](C(=O)O)N2C1=O,outcome,[1],inactive
same,outcome,[2],inactive
Nc1nc(NC2CC2)c2ncn([C@@H]3C=C[C@@H](CO)C3)c2n1,outcome,[1],inactive
same,outcome,[2],inactive
CCOC(=O)C1=C[C@@H](OC(CC)CC)[C@H](NC(C)=O)[C@@H](N)C1,outcome,[1],inactive
same,outcome,[2],inactive
NC(=O)CC[C@@H]1NC(=O)[C@H](Cc2ccccc2)NC(=O)[C@H](Cc2ccc(O)cc2)NC(=O)[C@@H](N)CSSC[C@@H](C(=O)N2CCC[C@H]2C(=O)N[C@@H](CCCN=C(N)N)C(=O)NCC(N)=O)NC(=O)[C@H](CC(N)=O)NC1=O,outcome,[1],inactive
same,outcome,[2],inactive
CN1C(=O)OC(C)(C)C1=O,outcome,[1],inactive
same,outcome,[2],inactive
C#CCC(Cc1cnc2nc(N)nc(N)c2n1)c1ccc(C(=O)N[C@@H](CCC(=O)O)C(=O)O)cc1 (some centres undefined),outcome,[1],inactive
same,outcome,[2],inactive
CC(=O)N1CCN(c2ccc(OC[C@H]3CO[C@](Cn4ccnc4)(c4ccc(Cl)cc4Cl)O3)cc2)CC1,outcome,[1],inactive
same,outcome,[2],inactive
CC(C)CN(C[C@@H](OP(=O)(O)O)[C@H](Cc1ccccc1)NC(=O)O[C@H]1CCOC1)S(=O)(=O)c1ccc(N)cc1,outcome,[1],inactive
same,outcome,[2],inactive
CC(C)[C@H]1C(=O)N2CCC[C@H]2[C@]2(O)O[C@](NC(=O)[C@@H]3C[C@@H]4c5cccc6[nH]cc(c56)C[C@H]4N(C)C3)(C(C)C)C(=O)N12,outcome,[1],inactive
same,outcome,[2],inactive
CCOc1cc(CC(=O)N[C@@H](CC(C)C)c2ccccc2N2CCCCC2)ccc1C(=O)O,outcome,[1],inactive
same,outcome,[2],inactive
CC(C=CC1=C(C)CCCC1(C)C)=CC=CC(C)=CC(=O)O,outcome,[1],inactive
same,outcome,[2],inactive
Nc1nc2[nH]cc(CCc3ccc(C(=O)N[C@@H](CCC(=O)O)C(=O)O)cc3)c2c(=O)[nH]1,Potency,[3],0.059 µM (active)
same,Potency,[4],0.187 µM (active)
CC(C)C[C@H](CN)CC(=O)O,"cell viability, % of control (lower = more cytotoxic)",[5],401%
same,viability (% of control),[6],132%
same,outcome,[7],inactive
same,outcome,[8],inactive
same,Potency,[9],inactive
same,outcome,[10],inactive
CCCCCN(C)CCC(O)(P(=O)(O)O)P(=O)(O)O,outcome,[7],inactive
same,outcome,[11],inactive
CNC(=O)c1ccccc1Sc1ccc2c(/C=C/c3ccccn3)n[nH]c2c1,Potency,[3],6.62 µM (active)
Nc1nc(Cl)nc2c1ncn2[C@H]1C[C@H](O)[C@@H](CO)O1,Potency,[3],9.59 µM (active)
C[C@](O)(CS(=O)(=O)c1ccc(F)cc1)C(=O)Nc1ccc(C#N)c(C(F)(F)F)c1,"cell viability, % of control (lower = more cytotoxic)",[5],14%
same,viability (% of control),[6],5.28%
same,outcome,[7],inactive
same,outcome,[8],inactive
same,Potency,[9],1.87 µM (active)
same,Potency,[12],3.72 µM (active)
same,Potency,[13],4.69 µM (active)
C[C@]12CC[C@@H]3c4ccc(OC(=O)N(CCCl)CCCl)cc4CC[C@H]3[C@@H]1CC[C@@H]2OP(=O)(O)O,"cell viability, % of control (lower = more cytotoxic)",[5],99.3%
same,viability (% of control),[6],82.9%
same,outcome,[7],inactive
same,outcome,[8],inactive
same,Potency,[9],inactive
same,Potency,[12],inactive
same,outcome,[10],inactive
same,Potency,[13],inactive
same,outcome,[11],inactive
Nc1ccn(C[C@@H](CO)OCP(=O)(O)O)c(=O)n1,outcome,[11],inactive [at 17.4 µM]
